The structures appear in SMILES notation. Hit rate of the full screen: of about 420,000 compounds, about 64,000 (15%) were called active. Roughly 27% stayed inconclusive and do not appear here. The call rests on the fitted dose curve; in most records, active means well fitted inhibition curve with a large enough effect; inconclusive means small, poorly fitted or top-dose-only effect; inactive means flat fitted curve, though single readings scatter. Not all results are given here. Entries that show only a call come without a potency.
Potency means the concentration at half of the fitted maximal effect.

This experiment in a line: qHTS for Inhibitors of human tyrosyl-DNA phosphodiesterase 1 (TDP1): qHTS in cells in absence of CPT. Further: nearly all actives have a fitted effect of over 55% in size. The settings on record: DT40 Tdp1-/- hTDP1 cells, no CPT, ATP luminescence, 48 h; activity change, negative = growth inhibition: at 46.2 µM (top of the series). The method, boiled down: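 A cellular qHTS used chicken DT40 cells lacking endogenous Tdp1 but carrying stably transfected human TDP1. Compounds were applied without camptothecin, and cell growth kinetics were judged by ATP-dependent luminescence after ≥48 hr.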
Background: Quantitative high-throughput screening tests each substance at several concentrations.
Regarding `CC(N)C12CC3CC(CC(O)(C3)C1)C2` (stereo not given), the Potency entry was “inactive”. The entry for `CCOC(=O)C(C)n1cnc2c(nnn2-c2ccc(F)cc2)c1=O` (stereo not given) is “inactive”; for `Cc1cc(Br)ccc1NC(=O)c1cnc(N2CCN(c3ccccn3)CC2)c2ccccc12` it is 13 µM (active); for `O=C(CCC(=O)OCC(F)(F)C(F)F)NCc1ccccc1` it is “inactive”. As to `CCC(C)N(C(=O)CSc1ncnc2c1cnn2-c1ccccc1)C1CCS(=O)(=O)C1` (stereo not given), the Potency result was “inactive”. The same measure for `COc1ccc2nc(Nc3nc(-c4cc5ccccc5oc4=O)cs3)sc2c1`: 11.6 µM (active); for `CCN(C(=O)COC(=O)c1c(NC(C)=O)sc(C)c1C)C1CCS(=O)(=O)C1` (stereo not given): “inactive”; for `O=C(c1cccs1)n1nc(NCc2ccccc2)nc1NCc1ccccc1`: “inactive”. The same measure for `COc1ccc(NC(=O)Cn2nnc(C(=O)NCCc3ccc(OC)c(OC)c3)c2N)cc1`: “inactive”. As for `CCOC(=O)CSc1nnc(CNc2nc(-c3ccccc3)cs2)n1C`, the Potency entry is “inactive”. For the compound `Cn1c(=O)c(Sc2ccc(Cl)cc2)c(O)c2ccccc21`, the Potency result was “inactive”.

`CO/N=C(\C(=O)N[C@@H]1C(=O)N2C(C(=O)O)=C(C[N+]3(C)CCCC3)CS[C@H]12)c1csc(N)n1`: the Potency result was “inactive”.

Turning to `CN(CC(=O)NCCN1CCOCC1)S(=O)(=O)c1ccc(F)cc1`, the Potency entry was “inactive”. Consider `CC(=O)Nc1ccccc1-c1nc(CNC(=O)c2ccc(Cl)cc2)c(C)o1`, for which the Potency entry was “inactive”.

`NC(N)=NCCCc1cn(CC(=O)N2CCNCC2)nn1`: the Potency entry was “inactive”. Consider `O=C(c1cnccn1)N1CCN(S(=O)(=O)c2cccc(Cl)c2)CC1`, for which the Potency result was “inactive”. The same measure for `O=C(COC(=O)c1cc(=O)[nH]c2ccccc12)NCc1cccc(Cl)c1`: “inactive”; for `Nc1ncnc2c1cnn2C1CC(O)C(CO)O1` (stereo not given): “inactive”; for `COc1cc2nc(Cl)nc(NCCO)c2cc1OC`: “inactive”. Take `CCCCCCNC(=O)CSc1nccn1Cc1ccccc1`: the Potency entry is “inactive”. The entry for `O=C(Cn1c(=O)sc2ccccc21)Nc1ccc2c(c1)OCCO2` is “inactive”; for `Cc1ccsc1CN(C(=O)c1oc2ccc(Br)cc2c1C)C1CCS(=O)(=O)C1` (stereo not given) it is 6.51 µM (active).

As for `Nc1nc(SCc2ccc([N+](=O)[O-])cc2)c2ncn(C3OC(CO)C(O)C3O)c2n1` (stereo not given), the Potency result is “inactive”. The same measure for `Cc1nnc2n1N=C(c1ccc3c(c1)NC(=O)CO3)CS2`: “inactive”. As for `CC(C)NC(=O)N1CC[C@@]2(CCCN(C(=O)c3ccco3)C2)C1`, the Potency entry is “inactive”. The figure for `O=C1C=C(c2ccnc3cc(Cl)ccc23)C[C@@H](c2ccc3c(c2)OCO3)C1` is 16.4 µM (active); for `Cc1ccc(-c2csc(SCC(=O)Nc3cc(C)on3)n2)cc1` it is “inactive”. For the compound `CCN1CN(Cc2ccccc2)CNC1=S`, the Potency result is “inactive”. Regarding `CC1(C)OC(=O)C2=C(C[C@@H](C3CC3)O[C@H]2c2ccc(Cl)cc2)O1`, the Potency result was “inactive”. The entry for `COc1cccc(CSc2nc3nc(C)cc(C)n3n2)c1` is “inactive”; for `O=C(OCc1cn([C@H]2C[C@H](c3ccccc3)N(C(=O)c3cccs3)C[C@@H]2O)nn1)c1ccccc1` it is 18.4 µM (active). With `CC(C)c1ccc(OCC(O)CN2CCN(c3ccccn3)CC2)cc1` (stereo not given), the Potency is 10.3 µM (active). In the case of `COc1cc(OC)c(C(=O)N2CCCC2)cc1OC`, the Potency result is “inactive”. The same measure for `CC(=NCc1ccco1)C1=C(O)c2ccccc2C1=O`: “inactive”; for `CCOc1ccc(CCN2C(=O)C(=O)N([C@@H](Cc3ccc(O)cc3)CN3CCC[C@H]3CN3C(=O)C(=O)NC[C@@H]3CC(C)C)C[C@@H]2Cc2ccccc2)cc1`: “inactive”; for `Cn1c(N)cc(=O)n(C)c1=S`: “inactive”. The same measure for `CN(Cc1ccccc1)C(=O)CCc1ccccc1`: “inactive”; for `CCN(CC)Cc1c(C(=O)OC)nnn1-c1nonc1N`: “inactive”. On to `NC(=O)C1CCN(C(=O)COc2ccc3c4c(c(=O)oc3c2)CCC4)CC1`, for which the Potency result was “inactive”. With `Cc1ccc(S(=O)(=O)N2CCOCC2)cc1NC(=O)c1ccncc1`, the Potency result is “inactive”. As for `CCNc1nc(N)nc(-c2cc(Cl)ccc2OC)n1`, the Potency result is “inactive”. In the case of `CN1CCN(C2(CNC(=O)COc3ccc(C(C)(C)C)cc3)CCCCC2)CC1`, the Potency is 18.4 µM (active).

As to `Nc1cc(C(F)(F)F)ccc1N1CCOCC1`, the Potency result was “inactive”. Take `CCOC(=O)c1ccc(NC(=O)c2cc(=O)[nH]c3ccccc23)cc1`: the Potency entry is “inactive”.

Regarding `CNC(=O)C[C@H]1C(=O)N(c2ccc(OC)cc2)C[C@@H]1Cc1ccccc1`, the Potency result is “inactive”.

For the compound `COc1cc(C(O)c2nc(-c3cccc(C(=O)O)c3)cs2)ccc1F` (stereo not given), the Potency entry is “inactive”. The figure for `CCOc1ccccc1N(CC)C(=O)c1cc2ccc3cccnc3c2[nH]1` is 5.8 µM (active); for `N=C1C(c2nc3ccccc3s2)=C(O)CN1NC(=O)c1ccc([N+](=O)[O-])cc1` it is 23.1 µM (active).

For the compound `C/C(N)=C(\C#N)C(=O)NCCc1ccccn1`, the Potency entry is “inactive”.

As to `COc1ccccc1C(=O)NN1C(=O)C2C3C=CC(O3)C2C1=O` (stereo not given), the Potency result is “inactive”. The same measure for `COc1ccc(Cc2nnc(SCC(=O)Nc3ccc(C)c(Cl)c3)[nH]c2=O)cc1`: “inactive”; for `O=C(CCS(=O)(=O)c1cc(Br)cc2c1N(C(=O)C1CC1)CC2)Nc1ccc(C(F)(F)F)cc1`: “inactive”; for `CCc1ccc(C(=O)COC(=O)c2ccco2)cc1`: “inactive”. With `O=C(CN1CCN(S(=O)(=O)c2cc(Cl)ccc2Cl)CC1)c1ccc(O)c(O)c1`, the Potency was 2.59 µM (active). Take `CCOc1cc(/C=C2\C(=N)N3N=C(C)SC3=NC2=O)ccc1OCCOc1ccccc1`: the Potency entry was “inactive”. The entry for `Cc1cccc(NC(=O)CSCC(=O)Nc2nnc(C3CC3)s2)c1` is “inactive”; for `COc1ccc(C)cc1NC(=O)CSc1nnc(CC(=O)Nc2ccccc2F)n1C` it is “inactive”. Take `CCOC(=O)N1CCN(C(=O)C2CCN(Cc3ccc(OC)cc3OC)CC2)CC1`: the Potency entry was “inactive”. Turning to `Clc1ccc(Cl)c(Oc2ccc(Oc3nc(Cl)ccc3Cl)cc2)n1`, the Potency entry is “inactive”.

Turning to `COc1ccc(C(C)NC(=S)NC2CCCCC2)cc1OC` (stereo not given), the Potency result was “inactive”. The figure for `Cc1ccc(NC(=O)Nc2sc3nc4n(c(=O)c3c2C)CCC(C)CC4)c(Cl)c1` (stereo not given) is 11.6 µM (active). The entry for `CC1(C(=O)NS(=O)(=O)c2ccc(C#N)cc2)CCN1C(=O)c1ccc(C2CCCCC2)cc1` (stereo not given) is “inactive”; for `COC(=O)c1ccc(CSc2ccc(S(=O)(=O)N3CCCCC3)cn2)cc1` it is “inactive”. `COc1ccc(Cl)cc1C(=O)NNC(=S)NC(=O)/C=C/c1ccco1`: the Potency was 23.1 µM (active). With `CC/C(O)=C1\C(=O)CC(C)(C)CC1=NCCc1nc2ccccc2[nH]1`, the Potency was 20.6 µM (active). Turning to `CCCn1nc(NS(=O)(=O)c2ccccc2)c2cc3cc(C)ccc3nc21`, the Potency entry is “inactive”. As for `COc1ccc(Oc2ncc3nc(-c4ccc(F)cc4)c(=O)n(C)c3n2)cc1`, the Potency entry is “inactive”.

Turning to `C[N+](C)(C)CCNC(=O)c1c(O)c2c([nH]c1=O)CCCC2`, the Potency result is “inactive”. For `COC(=O)c1cccc(Cn2nnc3sc4c(c3c2=O)CCC(C(C)(C)C)C4)c1` (stereo not given), the Potency was 18.4 µM (active).

As to `O=C(Nc1ccc(S(=O)(=O)N2CCCC2)cc1Cl)C1=COCCO1`, the Potency entry is “inactive”. As to `COc1ccc(C(=O)Nc2nc(-c3ccc(OC)cc3)c(-c3ccc([N+](=O)[O-])cc3)s2)cc1`, the Potency is 9.2 µM (active). The same measure for `Cc1nc(-c2ccc(Cl)cc2)sc1C1(C)CC(c2ccc(Br)cc2)=NO1` (stereo not given): “inactive”; for `O=C(CSc1n[nH]c(-c2cccs2)n1)N1CCCCC1`: “inactive”; for `CC1=NN(C(N)=S)C(=O)C1N=Nc1cc(Cl)ccc1Cl` (stereo not given): 3.66 µM (active). The entry for `COc1ccccc1CC(NC(C)=O)C(=O)NC1CCN(C(=O)Nc2ccccc2Cl)CC1` (stereo not given) is “inactive”. With `O=C(Nc1cccc(-c2nc3ncccc3o2)c1)c1ccco1`, the Potency entry is “inactive”.

Regarding `Cc1ccc(CN2CCN(c3ccccc3Cl)CC2)o1`, the Potency entry is “inactive”. The same measure for `Cc1nnc2sc(-c3ccco3)nn12`: “inactive”; for `O=C(N/N=C\c1cccc(Br)c1)c1ccccc1-n1cccc1`: “inactive”. Consider `Cc1cccc(NC(=O)COc2ccccc2C)n1`, for which the Potency result was “inactive”. `CC(C)C(c1nnnn1Cc1ccccc1)N1CCC(C(N)=O)CC1` (stereo not given): the Potency result was “inactive”. As to `CN(CC(=O)Nc1c(Cl)cccc1Cl)C(=O)c1ccncc1`, the Potency result was “inactive”. The same measure for `COc1ccccc1N1CCN(c2nc(C)cc(=O)[nH]2)CC1`: “inactive”; for `CCc1ccc(N2CC(C(=O)Nc3ccc(S(=O)(=O)Nc4nccs4)cc3)CC2=O)cc1` (stereo not given): “inactive”. The entry for `Cc1cc(C)cc(C(=O)NC2C(=O)N3C(C(=O)O)=C(CSc4nnc(C)s4)CSC23)c1` (stereo not given) is “inactive”; for `Cc1nnc(N/N=C/c2cccs2)[nH]c1=O` it is “inactive”. For the compound `CC(Sc1nnc(CNC(=O)c2ccccc2F)n1C)C(=O)Nc1nccs1` (stereo not given), the Potency result is “inactive”.

`CCOC(=O)c1nnn(-c2nonc2-n2cccc2)c1CN1CCOCC1`: the Potency result is “inactive”.

As to `CCC(C)(C)c1ccc(OCC(=O)N(C)C)c(C(C)(C)CC)c1`, the Potency was 18.4 µM (active). The same measure for `CC(=O)OCC(C)n1c(=O)c2ccccc2n1C(C)=O` (stereo not given): “inactive”. With `CC1=CC(=C(C#N)c2nc3ccccc3s2)C=C(C)N1c1ccc(F)cc1F`, the Potency was 18.4 µM (active). The entry for `CCOC(=O)N1CCC(Nc2c(NCCCN3CCN(c4ccc(OC)cc4)CC3)c(=O)c2=O)CC1` is “inactive”; for `Cc1ccc2cc(CN(c3ccc(C)c(C)c3)S(C)(=O)=O)c(=O)[nH]c2c1` it is “inactive”; for `O=C(O)/C=C/c1ccc(S(=O)(=O)N2CCCCCC2)cc1` it is “inactive”.

Regarding `Cc1ccc(S(=O)(=O)NCC(=O)Nc2ccc3c(c2)OCCO3)cc1`, the Potency entry was “inactive”.

For `Cc1ccc(C(CNC(=O)Nc2ccccc2)N2CCN(C)CC2)cc1` (stereo not given), the Potency entry is “inactive”.

For `O=C(c1ccncc1)N1CCN(S(=O)(=O)c2cccc([N+](=O)[O-])c2)CC1`, the Potency entry is “inactive”.

In the case of `Cn1c(NCc2cccnc2)nc2cc(-c3ccc(F)cc3)sc2c1=O`, the Potency result was “inactive”. The same measure for `COC(=O)C[C@@H]1C=C[C@@H](NC(=O)c2cccnc2)[C@@H](CO)O1`: “inactive”; for `COc1ccc(CCNC(=O)c2ccc(-n3c(C)cc4c3CCCC4)cc2)cc1OC`: 18.4 µM (active). With `COc1ccccc1-c1cc(C(F)(F)F)nc(S(=O)(=O)CCCC(=O)Nc2ccc(F)cc2F)n1`, the Potency is 3.66 µM (active). In the case of `Cc1cccc(NS(=O)(=O)c2ccc(C)c(C(N)=O)c2)c1`, the Potency is 9.2 µM (active). The same measure for `CCN(CC)S(=O)(=O)c1ccc2nc(COC(=O)c3n[nH]c4ccccc34)[nH]c2c1`: “inactive”; for `COc1cc(Nc2nc(-c3ccc(OC)c(OC)c3)nc3ccccc23)cc(OC)c1`: 2.06 µM (active). For the compound `COc1ccc(NC(=O)CCCc2nnc3n(CCC(C)C)c(=O)c4sccc4n23)c(OC)c1`, the Potency entry is “inactive”.

The values above are taken from PubChem BioAssay AID686978 (National Center for Advancing Translational Sciences (NCATS), 2013).
